Out of some 18,000 compounds screened, about 750 (4.2%) were called active. Another 13% or so got no clear call; they are omitted. This is one part of a sample in which actives are shown more often than they occur. Unmarked numbers belong to inactive results. Calls come from the whole dose curve; tested in HEK293 cells.
assay: qHTS for Inhibitors of binding or entry into cells for Lassa Virus; conditions: Lassa virus pseudotyped entry inhibition, cell-based qHTS; series mostly up to 49.2 µM; activity change, negative = inhibition: at the top concentration
% is set by controls: 0 for no effect and ±100 for the full control effect; potency is the fitted concentration of half-maximal effect.

Compound	activity change, negative = inhibition	Potency
C[C@@H]1C[C@H]2CC[C@H](O2)[C@H](C)C(=O)O[C@@H](C)C[C@@H]2CC[C@@H](O2)[C@@H](C)C(=O)O[C@H](C)C[C@H]2CC[C@H](O2)[C@H](C)C(=O)O[C@@H](C)C[C@@H]2CC[C@@H](O2)[C@@H](C)C(=O)O1	–	562 nM (active)
O=C1NC(CC(=O)N2CCC(n3c(C4CCC4)nc4cccnc43)CC2)c2ccccc21 (stereo not drawn)	-11.6%	–
Cc1ccc(-c2ccc(CN3C(C(C)C)C(=O)N(Cc4cn(CCC5OCCCO5)nn4)CCS3(=O)=O)cc2)cc1 (stereo not drawn)	-14.3%	–
COCOc1cc(OC)ccc1C(=O)/C=C/c1ccc([N+](=O)[O-])cc1	-5.23%	–
Cc1cccc(CN2CCN(C3CN(Cc4cn(Cc5ccccc5F)nn4)S(=O)(=O)C3)CC2)c1 (stereo not drawn)	23.5%	–
COC(=O)C1=C(C(=O)OC)[C@@H]2N(C)c3ccccc3[C@@]23C[C@@H](C(=O)OC)N(C(=O)c2ccco2)C3=N1	11.9% [at 8.59 µM]	–
CCCCCC(=O)N1C[C@H](n2cc(COC(=O)c3ccccc3)nn2)[C@@H](O)C[C@H]1c1ccc(Cl)cc1	-9.09%	–
CC[N+](C)(CC)CCC[n+]1c(-c2ccccc2)c2cc(N)ccc2c2ccc(N)cc21	–	3160 nM (active)
COc1ccccc1-c1ccnc(-n2ncc(C(=O)NCCc3ccncc3)c2C)n1	-18.3%	–
Fc1ccc(Cl)cc1-c1nc(Nc2ccncc2)c2nccnc2n1	-20.8%	–
CC(=O)OCC(=O)[C@@]1(O)CCC2C3CCC4=CC(=O)CC[C@]4(C)C3C(=O)C[C@]21C (stereo partly drawn)	-0.0255%	–
COc1ccc(CN(C)CCn2cc(C(=O)N3CCSCC3)nn2)cc1C	-12%	–
O=C(CCN1Cc2ccccc2OC(c2ccccc2)C1)N[C@@H]1CS(=O)(=O)C[C@H]1O (stereo partly drawn)	-3.72%	–
CCOC(=O)C1C/C(=C\C(C)=O)c2cccc(C(F)(F)F)c2O1 (stereo not drawn)	7.88%	–
CC(=O)OC[C@H]1O[C@H](C#CCCCc2ccccc2)C=C[C@H]1OC(C)=O	-26.7% [at 8.59 µM]	–
CCCCC/C=C\C/C=C\CCCCCCCCCC(=O)NCC(=O)O	2.05%	–
COc1ccccc1-c1nc(NCCNC(C)=O)c2ccccc2n1	0.865%	–
CCN1CCN(C(=O)N[C@@H](C(=O)N[C@@H]2C(=O)N3C(C(=O)O)=C(CSc4nnnn4C)CS[C@H]23)c2ccc(O)cc2)C(=O)C1=O	-8.09%	–
CC1(C)S[C@@H]2[C@H](N=CN3CCCCCC3)C(=O)N2[C@H]1C(=O)O	3.64%	–
CCCCCCc1cc2cc(OC)c(OC)cc2c2c(C(=O)OC)c(C(=O)OC)c(C(=O)OC)n12	-14.4% [at 8.59 µM]	–
O=C(O)CCC(=O)O	-0.191%	–
C=CCN1C(=O)[C@]2(OCCC=C[C@H]2C)c2ccccc21	-16.5% [at 8.59 µM]	–
COC(=O)C12C[C@H](C)C3C(C)C(c4ccccc4C31)N2C(=O)C(F)(F)F (stereo partly drawn)	4.09% [at 8.59 µM]	–
